The full list was thinned out, with hits kept by preference.
Dicer processing: blocks human Dicer maturation of pre-miR-21. Q9UPY3. cat-ELCCA pre-miR-21 Dicer processing, chemiluminescence; active compounds read high. z-score at 25 µM. actives 6% (n = 47,000). AID 1347074; in the data active means z-score above about 3, passing the limit was not always enough;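 further: higher signal means more uncleaved substrate so more Dicer inhibition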
Target sequence (Q9UPY3 whole entry, looked up): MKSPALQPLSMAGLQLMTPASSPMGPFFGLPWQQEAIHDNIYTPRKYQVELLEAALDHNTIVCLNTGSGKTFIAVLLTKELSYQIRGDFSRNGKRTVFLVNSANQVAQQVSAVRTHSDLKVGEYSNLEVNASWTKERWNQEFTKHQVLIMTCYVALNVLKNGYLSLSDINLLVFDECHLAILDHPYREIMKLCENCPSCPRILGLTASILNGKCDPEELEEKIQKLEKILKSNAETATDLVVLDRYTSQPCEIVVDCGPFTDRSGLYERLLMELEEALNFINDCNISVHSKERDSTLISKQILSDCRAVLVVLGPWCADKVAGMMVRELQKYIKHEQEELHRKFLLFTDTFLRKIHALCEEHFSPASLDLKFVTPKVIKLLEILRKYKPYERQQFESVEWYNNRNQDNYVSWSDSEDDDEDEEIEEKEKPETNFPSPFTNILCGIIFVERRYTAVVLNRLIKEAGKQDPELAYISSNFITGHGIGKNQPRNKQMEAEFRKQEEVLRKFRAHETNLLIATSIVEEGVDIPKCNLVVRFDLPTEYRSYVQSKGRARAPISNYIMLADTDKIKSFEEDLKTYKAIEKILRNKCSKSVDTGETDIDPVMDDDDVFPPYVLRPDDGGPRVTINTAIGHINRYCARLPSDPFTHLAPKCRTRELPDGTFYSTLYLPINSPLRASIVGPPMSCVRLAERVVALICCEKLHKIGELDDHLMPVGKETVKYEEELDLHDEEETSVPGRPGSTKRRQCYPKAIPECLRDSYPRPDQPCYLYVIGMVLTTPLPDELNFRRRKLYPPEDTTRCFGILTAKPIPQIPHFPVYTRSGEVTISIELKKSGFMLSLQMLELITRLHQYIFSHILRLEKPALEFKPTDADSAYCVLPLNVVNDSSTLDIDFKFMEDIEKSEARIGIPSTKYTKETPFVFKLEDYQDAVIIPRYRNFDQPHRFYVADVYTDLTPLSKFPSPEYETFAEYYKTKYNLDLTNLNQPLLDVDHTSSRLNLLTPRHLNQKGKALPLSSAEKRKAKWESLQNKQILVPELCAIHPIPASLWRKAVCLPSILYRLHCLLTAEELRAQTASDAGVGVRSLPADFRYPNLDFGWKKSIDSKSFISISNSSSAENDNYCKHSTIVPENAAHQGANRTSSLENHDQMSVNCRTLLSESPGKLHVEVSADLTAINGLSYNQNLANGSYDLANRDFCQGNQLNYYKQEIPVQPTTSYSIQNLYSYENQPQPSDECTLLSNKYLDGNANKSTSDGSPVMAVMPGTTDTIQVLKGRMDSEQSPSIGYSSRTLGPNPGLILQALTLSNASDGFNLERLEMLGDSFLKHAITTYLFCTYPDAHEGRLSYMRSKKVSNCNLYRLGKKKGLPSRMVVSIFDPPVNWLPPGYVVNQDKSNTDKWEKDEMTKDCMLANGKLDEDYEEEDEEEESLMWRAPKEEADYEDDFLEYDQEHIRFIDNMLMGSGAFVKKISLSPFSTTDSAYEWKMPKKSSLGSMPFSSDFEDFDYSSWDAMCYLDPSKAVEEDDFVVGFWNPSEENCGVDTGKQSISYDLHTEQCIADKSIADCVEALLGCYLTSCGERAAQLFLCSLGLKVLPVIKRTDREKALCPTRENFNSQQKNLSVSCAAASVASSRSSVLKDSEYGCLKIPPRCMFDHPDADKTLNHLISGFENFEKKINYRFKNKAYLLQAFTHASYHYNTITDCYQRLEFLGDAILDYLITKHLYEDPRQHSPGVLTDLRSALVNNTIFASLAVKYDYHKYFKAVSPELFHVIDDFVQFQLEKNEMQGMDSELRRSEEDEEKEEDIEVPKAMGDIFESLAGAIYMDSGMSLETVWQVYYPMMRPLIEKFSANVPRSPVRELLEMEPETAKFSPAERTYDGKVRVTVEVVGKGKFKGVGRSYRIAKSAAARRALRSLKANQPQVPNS
A number is an active result; i = inactive.

SMILES | Dicer processing
CCOc1ccccc1C1C(C(=O)OCCSCC)=C(C)NC2=C1C(=O)CCC2 (stereo unspecified) | i
Nc1ccc(O)c(-c2nc3ccccc3o2)c1 | i
N#CC1=C2N=C(N)c3ccccc3N2C2=C(C(=O)CC(c3ccccc3)C2)C1c1cccs1 (stereo unspecified) | i
N#CC1=C2N=C(N)c3ccccc3N2C2=C(C(=O)CC(c3ccccc3)C2)C1c1cccnc1 (stereo unspecified) | i
O=C(CSc1nc2sc3c(c2c(=O)[nH]1)CCCC3)NCCCn1ccnc1 | i
CC(C)(C)c1ccc(OCc2ccc(C(=O)O)o2)cc1 | i
O=C(NC(=O)N1CCN(c2ccc(C(F)(F)F)cc2[N+](=O)[O-])CC1)c1ccc([N+](=O)[O-])cc1 | i
O=C(CSc1nc2ccccc2nc1N1CCOCC1)Nc1ccccc1F | i
COc1ccc(-c2nnc(SCc3cccc(Cl)c3)o2)c(OC)c1 | i
O=c1sc2ccccc2c(N2CCN(c3ccccc3)CC2)c1[N+](=O)[O-] | i
O=C(CCCC(=O)c1ccccc1)c1ccccc1 | i
Cc1ccc2c(c1)-c1cc(C)nn1C(c1cccc(O)c1O)N2 (stereo unspecified) | 32
CC1(C)N=C(N)N=C(N)N1c1c(Cl)cccc1Cl | i
N#C/C(=C1/SC=C(c2ccccc2)N1c1ccccc1)c1nc2ccccc2[nH]1 | i
Cc1ccc(-c2noc(COc3ccc(Cl)cc3C)n2)cc1 | 5.74
CC(=O)/C=C1/N(C)c2ccccc2C1(C)C | i
Cn1nc(-c2ccccc2)cc1NC(=O)Nc1ccc(C(C)(C)C)cc1 | i
COc1ccccc1Nc1n[nH]c(=S)s1 | i
COc1ccc(C2C3=C(CC(C)(C)CC3=O)N=C3c4ccccc4C(=O)C32)cc1OC (stereo unspecified) | i
Fc1ccc(N/N=C/Cc2nnnn2-c2ccccc2)c(F)c1 | 3.89
O=C(Nc1ccc(Cl)cc1)Nc1ccc(Br)c2cccnc12 | i
CCOC(=O)c1ccc2nc(C(F)(F)F)nc(N3CC(C)CC(C)C3)c2c1 (stereo unspecified) | i
O=c1[nH]c(=S)[nH]c(O)c1/C=C/N=Nc1ccccc1 | i
Cc1ccc(S(=O)(=O)N2CCN(Cc3cc(C(C)C)ccc3O)CC2)cc1 | i
O=C(CSc1ccccn1)N1CCN(S(=O)(=O)c2ccccc2)C1 | 3.4
SMILES | Dicer processing
COc1cc(C2C(C(=O)OC3CCCCC3)=C(C)NC3=C2C(=O)CCC3)cc(Cl)c1O (stereo unspecified) | i
CCOC(=O)c1cnn2c(C)cc(-c3ccc(F)cc3)nc12 | i
CCNc1nc(SCC(=O)OCC)nc2sc3c(c12)CCC(C)C3 (stereo unspecified) | i
FC(F)(F)c1ccc(CSc2ncc(C(F)(F)F)cc2C(F)(F)F)cc1 | i
COc1ccc(C2/C(=C(\O)c3ccc(Cl)cc3)C(=O)C(=O)N2CCCN(C)C)cc1OC (stereo unspecified) | i
COC(=O)c1cc(-c2ccc(Cl)cc2)nc2ccc(C)cc12 | i
Cn1c2c(c(=O)[nH]c1=O)C(c1ccsc1)C1=C(N2)c2ccccc2C1=O (stereo unspecified) | i
COCc1cc(=O)[nH]c2c1c(C)nn2C | i
COc1ccc(OC)c(NC(=O)CSc2nccn2C)c1 | i
COc1ccc(C2c3c(oc4ccc(F)cc4c3=O)C(=O)N2CCCN2CCOCC2)cc1 (stereo unspecified) | i
CCOC(=O)c1cnc2cc(Cl)c(F)cc2c1OCC | i
Fc1ccc(C2CN3C(=N2)C=Cc2ccccc23)cc1 (stereo unspecified) | i
Cn1c(=O)c2c(nc(SCc3ccc(F)cc3)n2C)n(C)c1=O | i
O=c1[nH]cnc2c1oc1nc(-c3ccc(Cl)cc3)cc(-c3ccco3)c12 | 6.5
CCOC(=O)c1cnc(O/N=C/c2ccc(C#N)cc2)nc1C(F)(F)F | i
O=C(CSc1nnc2c(n1)[nH]c1ccccc12)Nc1nc2ccccc2s1 | 5.4
NNC(=S)Nc1ccc(Br)c(Cl)c1 | i
CCCCCOC(=O)C1=C(C)NC2=C(C(=O)CC(C)(C)C2)C1c1ccc(O)c(OCC)c1 (stereo unspecified) | i
O=S(=O)(c1ccc2ccccc2c1)N1CCCCC1 | i
COc1ccc(C2Nc3ccc(C)cc3-c3cc(C)nn32)cc1 (stereo unspecified) | i
COc1ccccc1C1Nc2c(C)cccc2-c2cc(C)nn21 (stereo unspecified) | 3.9
CCOC(=O)c1cnn(-c2ccccc2)c1NC(=O)CN1CCN(c2ccccc2)CC1 | i
Cc1ccc(NC(=O)NN2CC(=O)N(c3ccccc3F)CC2=O)cc1 | 4.8
COc1ccc(C2Nc3c(C)cc(C)cc3-c3cc(C)nn32)cc1O (stereo unspecified) | 4.3
COc1ccc(-c2nc(SCc3ccccc3)n(S(C)(=O)=O)n2)cc1 | 5.2
SMILES | Dicer processing
CN(C)/N=C(\NO)c1c(Cl)cccc1Cl | i
C=CCOc1ccc(C2C3=C(CC(C)(C)CC3=O)N(C)C3=C2C(=O)CC(C)(C)C3)cc1 | i
COc1ccccc1OCCC(=O)O | i
Clc1sc2ccccc2c1CSc1ccccc1 | i
Cc1ccc(C)c(Oc2c(C(F)(F)F)oc3c(CN4CCOCC4)c(O)ccc3c2=O)c1 | i
COC(=O)c1sc(-c2ccccc2)cc1NS(=O)(=O)c1ccc(Cl)cc1Cl | i
O=C(O)c1ccc2nc(-c3ccccc3)c(-c3ccccc3)nc2c1 | i
COc1ccc(C2NC(=O)NC2=O)cc1 (stereo unspecified) | i
Cc1ccc2c(c1)nnc1n[nH]c(=O)n12 | i
C=C(C)CSc1nnc2c(n1)[nH]c1ccccc12 | 3.6
Cc1nc(N=Nc2ccc(C(=O)O)cc2)c(COP(=O)(O)O)c(C=O)c1O | i
CNC(=O)N(CCS(=O)(=O)c1ccc(Cl)cc1)Cc1cccs1 | i
Cc1onc(-c2c(Cl)cccc2Cl)c1C(=O)NCCSC1=NCCN1 | i
CC(C)(C)c1ccc(N2C(=O)CC(C/C=C/c3ccccc3)C2=O)cc1 (stereo unspecified) | 4.7
Cn1ncc2c(N/N=C/c3ccc(C#N)cc3)ncnc21 | i
C=CCSc1nc2c(c(=O)n1CC)C1(CCCC1)Cc1ccccc1-2 | i
CCc1c(C(=O)OC)nn(-c2ccc(C)cc2)c(=O)c1C#N | i
CCOc1ccccc1C1C2=C(Nc3c1c(=O)[nH]c(=O)n3C)c1ccccc1C2=O (stereo unspecified) | i
Cc1ccc(/C(O)=C2/C(=O)C(=O)N(CCCN(C)C)C23C(=O)N(C)c2ccccc23)cc1F (stereo unspecified) | i
Cc1c(S(=O)(=O)c2ccc(Cl)cc2)csc1C(=O)NCCSCc1ccc([N+](=O)[O-])cc1 | i
COCCN1C(=O)c2oc3ccccc3c(=O)c2C1c1ccc(SC)cc1 (stereo unspecified) | i
CCCCCOC(=O)C1=C(C)NC2=C(C(=O)CCC2)C1c1ccc(OC)c(OC)c1 (stereo unspecified) | i
O=c1[nH]c2sc(-c3ccccc3)cc2c(=O)n1-c1ccccc1 | i
O=C(CCc1ccccc1)NC1CCSC1=O (stereo unspecified) | i
CCOC(=O)c1c(C)n(-c2ccccc2)c2ccc(OC(=O)c3cccs3)cc12 | i
CCOC(=O)CCC(=O)c1c(C)oc2ccc(OC)cc12 | 3.11
COCCN1C(=O)C(=O)/C(=C(\O)c2ccc(OC)cc2)C12C(=O)N(C)c1ccccc12 (stereo unspecified) | i
Cc1ccc(-c2nc(NC(=O)COc3ccc(Cl)cc3Cl)sc2C)cc1Cl | i
CC1(C)CC(=O)C2=C(C1)Nc1ccccc1NC2c1cccs1 (stereo unspecified) | i
C=CCN1C(=O)C2(/C(=C(/O)c3ccccc3)C(=O)C(=O)N2CCCN2CCOCC2)c2ccccc21 (stereo unspecified) | 3.5

Source: PubChem (Center for Chemical Genomics, University of Michigan)
